Measured values from publication PMC5540273 (PLoS ONE, 2017).

Test system: T1, MINK
T1 construct: gene MINK1
Details: concentration: 1 μM,replicates: in singlicate; n = 1
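Note: KINOMEscan kinase panel screen.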

Structure (SMILES)	%Inh
CCN(CC)CCOc1ccc(Nc2ncc3cc(-c4c(Cl)cccc4Cl)c(=O)n(C)c3n2)cc1 [SB-601273]	96.2%
CNC(=O)c1ccccc1Sc1ccc2c(/C=C/c3ccccn3)n[nH]c2c1	57%
C[C@@H](Oc1cc(-c2cnn(C3CCNCC3)c2)cnc1N)c1c(Cl)ccc(F)c1Cl	47%
C[C@@H]1CCN(C(=O)CC#N)C[C@@H]1N(C)c1ncnc2[nH]ccc12	0%
Cl.Cl.NC[C@H](CC1CCCCC1)NC(=O)c1cc(Br)c(-c2ccnc3[nH]ccc23)s1 [GSK1581427]	24%
C=CC(=O)Nc1cc2c(Nc3ccc(F)c(Cl)c3)ncnc2cc1OCCCN1CCOCC1 [GW781483]	26%
COc1ccc(C[C@@H](CN)NC(=O)c2cc(Br)c(-c3ccnc4[nH]ccc34)s2)cc1.Cl.Cl [GSK1389063]	78%
Cc1cc(C(=O)Nc2ccc(Oc3ccc4nc(NC(=O)C5CC5)cn4n3)cc2)nn1-c1ccccc1	0%
CCN(CC)CCCCNc1ncc2cc(-c3c(Cl)cccc3Cl)c(NC(=O)NC(C)(C)C)nc2n1	45%
CN(C)CC(O)COc1ccc(Nc2nccc(-c3cnn4nc(N5CCOCC5)ccc34)n2)cc1 (stereo not drawn) [GW767488]	55%
Cc1ccc(-n2nc(C(C)(C)C)cc2NC(=O)Nc2ccc(OCCN3CCOCC3)c3ccccc23)cc1 [GW839464]	84%
CC(C)N1C(=O)Cc2cc(Nc3ncc(C(F)(F)F)c(NCc4cccc(S(C)(=O)=O)c4)n3)ccc21	44%
C[C@H]1Oc2cc(cnc2N)-c2c(nn(C)c2C#N)CN(C)C(=O)c2ccc(F)cc21	0%
CN(C)CCOc1ccc(-c2cc(-c3c[nH]nc3-c3ccccn3)ccn2)cc1 [GW835314]	89%
Cl.Cl.NC[C@H](Cc1ccc(C(F)(F)F)cc1)NC(=O)c1cc(Br)c(-c2ccnc3[nH]ccc23)s1 [GSK1487252]	27%
CCn1c(-c2nonc2N)nc2c(C#CC(C)(C)O)nc(OCCN)cc21.Cl.Cl [GSK902056]	0%
Cl.Cl.Nc1nc(-c2ccc3c(N)n[nH]c3c2)cc(N2CCCC(NC(=O)c3ccccc3)C2)n1 (stereo not drawn) [GSK2286775]	17%
Nc1nc(Nc2ccccc2)cc(-c2ccc3c(N)n[nH]c3c2)n1 [GSK2225749]	47%
O=C(NCCNc1ccnc(NCc2ccc(F)cc2)n1)c1cc2ccccc2s1 [GSK1379944]	0%
CC(C)Nc1cc(-c2ccc3c(N)n[nH]c3c2)nc(N)n1 [GSK2221681]	9%
Cl.Oc1cc(-c2nc(-c3ccccc3)[nH]c2-c2ccncc2)ccc1Cl [SB-386023]	5%
Cc1n[nH]c2ccc(-c3cc(OC[C@@H](N)Cc4ccccc4)cnc3-c3ccoc3)cc12.O=C(O)C(F)(F)F.O=C(O)C(F)(F)F [GSK507358]	96.7%
Cc1ccc2c(-c3ccncc3)c(-c3ccc(F)cc3)nn2c1.Cl [GW461484]	72%
Cc1occc1-c1nc(N)c(OC[C@@H](N)Cc2c[nH]c3ccccc23)cc1-c1cc2c(C)n[nH]c2cn1 [GSK1660450]	97.5%
NC(=O)c1cc(-c2ccccc2)cc2c(C3CCNCC3)c[nH]c12 [GSK301362]	56%
Cc1cc2cn[nH]c2cc1-c1cccc2c(N)c(C(N)=O)nnc12	55%
O=C(NCCCN1CCOC1=O)c1cnc(NCc2cc(Cl)ccc2Cl)nc1NC1CCCC1	10%
